High-throughput results as filed in PubChem BioAssay.
Pf growth 96h = Primary qHTS for delayed death inhibitors of the malarial parasite plastid, 96 hour incubation; AID 504834, 2011; Potency, µM (highest dose often 28.7 µM), most hits filed as inhibitors; 6.9% of 320,000 active; P. falciparum luciferase reporter growth, 96 h
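P. falciparum expressing integrated firefly luciferase grown in erythrocytes (2% hematocrit, 0.05% parasitemia final) with compounds for 96 hours at 37 C, 5% CO2. Growth inhibition read as loss of luminescence after adding luciferase detection reagent.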
Sm TGR block = qHTS Assay for the Inhibitors of Schistosoma Mansoni Peroxiredoxins. Schistosoma mansoni thioredoxin glutathione reductase (TGR), Q962Y6. purified TGR, DTNB reduction, TNB absorbance 405 nm. Potency, µM (top dose mostly 114 µM), usual class: inhibitors. 3% of 360,000 active. AID 485364, 2010; note: nearly all actives have a fitted effect of over 60% in size
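Kinetic colorimetric format: TGR-catalysed, NADPH-driven DTNB reduction monitored via TNB absorbance. Enzyme dispensed at 20 nM; compound exposure 15 min at room temperature before reaction start.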
Pf growth 48h = Primary qHTS for delayed death inhibitors of the malarial parasite plastid, 48 hour incubation. AID 504832, 2011. P. falciparum luciferase growth in erythrocytes, 48 h. Potency, µM (doses to about 28.7 µM), most hits filed as inhibitors. 5.9% of 310,000 active
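Firefly luciferase activity from engineered P. falciparum reports growth; inhibitors lower the luminescent signal. Cultures contained 2% hematocrit erythrocytes at 0.1% final parasitemia.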
Shiga toxin inh = A qHTS for Small Molecule Inhibitors of Shiga Toxin; 9.2% of 290,000 active; Vero cells, Shiga toxin protein synthesis inhibition reporter; inhibition, % at 38.7 µM; in the data active = inhibition mostly above about 28%, no sharp cut-off; inactive = mostly below about 43%
NS1 inh = qHTS Assay for Inhibitors of Influenza NS1 Protein Function; 0.4% of 270,000 active; AID 2326, 2010; Potency, µM (titrated, usually from 46.1 µM); calls by dose curve; note: actives are rising curves; nearly all actives have a fitted effect of over 50% in size
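Read-out: OD600 growth recovery of NS1-expressing budding yeast. Cells grown overnight at 30C in -URA glucose medium, washed, resuspended and diluted 1:100 in 2% galactose assay medium, pH 6.0. Same strain lacking NS1 served as positive control.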
Cycloheximide cs = Cycloheximide Counterscreen for Small Molecule Inhibitors of Shiga Toxin | 12% of 300,000 active | max response, % | cell reporter, cycloheximide protein synthesis inhibition counterscreen; in the data active = max response mostly above about 13%, no sharp cut-off; inactive = mostly below about 14%; note: read at 38.3 µM for the half of the compounds with a filed dose
Hits are given with their value; – = inactive; ? = inconclusive; · = no result shown. Shown are actives, neighbours in structure and some others; about 21% of the full set was active somewhere. Unless noted, calls come from the whole dose curve; as a rule, active = well fitted curve in the direction sought with a large enough effect; inconclusive = small, poorly fitted or top-dose-only effect, or another doubt; inactive = no such curve, though single readings can be large; an effect the other way counts as inactive or inconclusive.

SMILES	Pf growth 96h	Sm TGR block	Pf growth 48h	Shiga toxin inh	NS1 inh	Cycloheximide cs
COc1ccccc1C(=O)NC(CCSC)C(=O)NCCCSc1ccccc1 (centres undefined)	?	–	?	·	·	·
O=C(Nc1nnc(-c2ccc(Cl)cc2)o1)Nc1ccccc1F	–	–	–	34	–	–
Cc1ccc(-n2nc(C(=O)Nc3ccc(F)cc3Cl)c(=O)n(C)c2=O)cc1	·	–	·	·	·	·
COc1ccc(OC)c(C2CC(=O)N3CN(c4ccc(C)c(Cl)c4)CSC3=C2C#N)c1 (centres undefined)	?	20µM	·	–	–	–
O=C(COc1ccccc1)N1CCN(S(=O)(=O)c2ccc(Br)cc2)CC1	–	–	–	–	–	–
CCOC(=O)C1=C(C)Nc2nnnn2C1c1ccccc1Cl (centres undefined)	–	–	–	–	–	–
Cn1nnnc1SCc1nc2ccccc2s1	–	–	–	94.1	–	38.0
Cc1ccc(N(C)C2=NC(=O)CS2)cc1Cl	?	–	2.1µM	·	–	–
CCOc1nc(N2CCOCC2)nc(N2CCOCC2)n1	–	–	–	–	·	–
O=C(Nc1ccc2c(c1)OCO2)c1ccc([N+](=O)[O-])cc1[N+](=O)[O-]	–	–	–	44	–	–
CC(C)(C)NC(=O)NC(=O)CSc1ncn[nH]1	–	–	–	–	–	–
Cc1ccc(N2C(=O)N(CC(=O)Nc3cc(F)ccc3C)C(=O)C2C)cc1 (centres undefined)	–	–	–	·	·	·
COc1ccc(OC)c(NS(=O)(=O)c2ccc(N3CCCCS3(=O)=O)cc2)c1	·	–	·	·	·	·
CCn1c(=N)n(CC(O)COc2cccc(C)c2)c2ccccc21 (centres undefined)	?	–	?	–	–	–
CCOc1cccc(CN2CCCC(C(=O)c3cc(Cl)ccc3OC)C2)c1O (centres undefined)	–	–	1.7µM	–	–	–
CC(C)(C)NC(=O)c1ccc2c(c1)N(CC(=O)N1CCCC1)C(=O)C(C)(C)O2	?	–	–	·	–	–
Oc1ccc(NCc2ccc(OCc3ccccc3Cl)cc2)cc1	·	35µM	·	·	·	·
O=Nc1c(O)[nH]c2c(Cl)c(Cl)ccc12	·	·	·	–	·	–
O=C(c1cccc(C(=O)N2CCN(Cc3ccccc3)CC2)c1)N1CCN(Cc2ccccc2)CC1	–	–	–	–	–	–
CCCCOCCCNC(=O)C1CCCCC1	8.3µM	–	–	–	–	–
O=C(Nc1cc(C(F)(F)F)cc(C(F)(F)F)c1)Nc1cnn(-c2ccc([N+](=O)[O-])cc2)c1C(F)(F)F	?	–	1.85µM	–	–	–
CN1CCN(C(=O)/C=C/c2cn(-c3ccccc3)nc2-c2ccc3c(c2)OCCO3)CC1	?	–	12µM	–	–	–
CC(=O)N1CCc2c(sc3c2c(=O)n(Cc2ccccc2)c(=O)n3CC(=O)Nc2ccc(C)c(F)c2)C1	·	–	·	·	·	·
Cc1ccc2c(NC(=O)c3ccco3)cccc2n1	–	–	–	–	–	–
Nc1ccccc1-c1ccccc1N	–	–	–	–	–	–
SMILES	Pf growth 96h	Sm TGR block	Pf growth 48h	Shiga toxin inh	NS1 inh	Cycloheximide cs
CCN(CC)c1ccc(S(=O)(=O)N2CCOCC2)cc1NC(=O)CN1CCc2ccccc2C1	?	·	10µM	–	–	–
CC1CCN(CC(=O)c2cccs2)CC1	–	–	–	36.7	–	13.3
O=C(COc1cccc2c1CCN(Cc1ccc(Br)cc1)C2=O)NCc1ccco1	?	–	?	–	–	29.4
CCOC(=O)Cc1csc(NC(=O)c2ccc3c(c2)OCO3)n1	?	–	–	40	–	15
C/C(=N\Nc1ccc(Cl)c(C(=O)O)c1)c1ccc[nH]1	–	?	–	157	–	51
Cn1nc(C(C)(C)C)cc1C(=O)NNC(=O)c1ccc(C(F)(F)F)cc1	–	–	–	–	–	–
Nc1ccc(N)c(C(=O)O)c1	·	18µM	·	–	–	–
CC(=O)OCC(=O)[C@@]12OC3(CCCC3)OC1CC1C3CCC4=CC(=O)C=C[C@@]4(C)[C@]3(F)C(O)C[C@]12C (some centres undefined)	9.5µM	·	15µM	·	·	·
O=C(NCCNC(=O)c1ccccc1Br)c1ccccc1Br	?	–	–	–	–	–
CCOc1cc(C2Nc3ccccc3C(=O)N2c2ccccc2)ccc1O (centres undefined)	?	–	·	–	–	19.2
S=C(N/N=C/c1ccccc1Cl)Nc1ccccc1	?	–	?	122.3	–	54.4
COC(=O)[C@@]12CCCN1[C@H](c1ccc(-c3ccc(F)cc3)cc1)[C@H]1C(=O)N(C)C(=O)[C@H]12	?	–	1.2µM	·	·	·
c1ccc(CN2COc3c(ccc4c5c(ccc34)CN(Cc3ccccc3)CO5)C2)cc1	·	·	·	·	–	·
CC1(C)CSC(=NCCc2ccccc2)N1	–	–	–	53.9	–	14.2
O=C(CCl)Nc1c[nH]c(=O)[nH]c1=O	–	?	1.7µM	–	–	–
Cn1nccc1C(=O)N1CCC(Cc2ccccc2)CC1	?	–	–	–	–	–
O=C(NCCCc1ccccc1)c1ccc([N+](=O)[O-])cc1Cl	–	–	–	29	–	29
COc1ccc(C(=O)c2ccc(Br)cc2)cc1	?	–	12µM	–	–	–
CCOC(=O)c1c(C)[nH]c(N=Nc2cccc(C)c2)c1C	·	–	–	130.3	–	64.2
CCOC(=O)NN=C1CCC(c2ccccc2)CC1 (centres undefined)	?	–	–	–	–	9.8
COC(=O)c1cn(CCOc2ccccc2)c2ccccc12	·	–	–	79	–	55
O=C(CSc1nnc(-c2cccs2)n1-c1cccc(Cl)c1)c1cccc2c1OCCO2	–	–	·	–	–	–
O=c1c2c(-c3ccccc3)csc2nc2n1CCC2	–	–	–	–	–	–
Cc1csc(NC(=O)c2ccc3c(c2)OCO3)n1	–	–	–	71	–	31
CC(NC(=O)C1CCN(S(=O)(=O)c2ccccc2)CC1)c1ccccc1 (centres undefined)	–	–	–	–	–	–
SMILES	Pf growth 96h	Sm TGR block	Pf growth 48h	Shiga toxin inh	NS1 inh	Cycloheximide cs
CCC1(c2ccc(F)cc2)NC(=O)N(CC(=O)Nc2ccc(-c3nc4ccc(C)cc4s3)cc2)C1=O (centres undefined)	–	–	–	107	–	39
Cc1cc(N)c2cc(NC(=O)Nc3ccc4nc(C)cc(N)c4c3)ccc2n1	?	·	1.2µM	·	–	·
CSCCC(NC(=O)c1cccc(S(=O)(=O)N2CCOCC2)c1)C(=O)Nc1cccc(C)c1 (centres undefined)	?	–	–	–	–	–
COc1ccccc1-c1cc(C(F)(F)F)n2ncc(S(=O)(=O)c3ccccc3)c2n1	?	–	?	–	–	–
COCCn1c(=NC(=O)c2ccc3c(c2)OCCO3)sc2cc(C(=O)OC)ccc21	·	–	·	·	·	·
Cc1ccc(Cl)cc1N1CCN(C(=O)C2CCN(S(=O)(=O)c3ccc4c(c3)oc(=O)n4C)CC2)CC1	·	–	·	·	·	·
